Source: PubChem (National Center for Advancing Translational Sciences (NCATS))
ELG1 DNA repair: blocks ELG1-dependent DNA repair in HEK293T cells; HEK293T ELG1-luciferase reporter, luminescence, 16 h; DNA damage induced by 5-fluorouridine; Potency, µM (highest dose often 46.1 µM), actives largely listed as inhibitors; 330,000 compounds, 2.3% hits; note: nearly all actives have a fitted effect of over 55% in size
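Cells (2,000 per well) received 5-fluorouridine plus test compound or DMSO and were incubated 16 hr at 37 °C, 5% CO2. Luciferase activity was read by luminescence 30 min after ONE-Glo addition; signal suppression marked inhibition of damage-induced ELG1 function.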
NPC1 prom act: NPC1 promoter activation | Huh7 NPC1 promoter luciferase reporter, 24 h | Potency, µM (titrated, usually from 9.22 µM), usual class: activators | 320,000 compounds, 2.4% hits; note: nearly all actives have a fitted effect of over 60% in size
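Stably transfected Huh7 (NPC1 promoter→luciferase), 1500 cells/well in Opti-MEM + 10% FBS, 2 h settle, then compound 24 h at 37 °C. Luminescence after 10 min with Amplite reagent.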
SMN2 splice enh: increases expression of the SMN2 splice variant | Potency, µM (top dose mostly 46.1 µM), hits mostly activators | 210,000 compounds, 2.8% hits | HEK293 SMN2-luciferase splicing reporter, luminescence, 30-36 h | AID 1458; note: nearly all actives have a fitted effect of over 55% in size
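qHTS luciferase splicing reporter: luminescence rises when SMN2 exon 7 is included in transfected HEK293 cells. Compound exposure lasted 30-36 h at 37C, with 4.5 mM final sodium butyrate as control, followed by a ONE-Glo read.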
FLuc counter: counter-screen for miR-21 project: firefly luciferase inhibitors or activators | P08659 | purified FLuc, Km substrates, luminescence inhibition | Potency, µM (highest dose often 57.5 µM), most hits filed as inhibitors | 360,000 compounds, 6.9% hits | AID 588342; note: nearly all actives have a fitted effect of over 55% in size
Target sequence (P08659 whole entry, looked up): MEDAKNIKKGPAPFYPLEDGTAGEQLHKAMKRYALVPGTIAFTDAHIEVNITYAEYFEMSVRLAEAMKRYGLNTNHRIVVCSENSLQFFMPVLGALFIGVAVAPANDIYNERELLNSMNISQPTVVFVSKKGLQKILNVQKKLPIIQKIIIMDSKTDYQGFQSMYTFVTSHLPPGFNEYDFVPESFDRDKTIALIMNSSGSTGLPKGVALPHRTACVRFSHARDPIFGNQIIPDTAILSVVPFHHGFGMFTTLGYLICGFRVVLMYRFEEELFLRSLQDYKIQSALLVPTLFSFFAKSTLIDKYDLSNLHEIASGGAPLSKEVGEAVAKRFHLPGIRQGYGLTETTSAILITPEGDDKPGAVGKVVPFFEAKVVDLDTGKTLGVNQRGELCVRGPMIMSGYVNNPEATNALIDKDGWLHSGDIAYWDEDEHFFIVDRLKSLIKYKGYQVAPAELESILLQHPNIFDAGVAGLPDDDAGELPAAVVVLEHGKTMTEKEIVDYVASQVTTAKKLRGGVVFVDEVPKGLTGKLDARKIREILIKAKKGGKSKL
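Purified P. pyralis luciferase, 10 nM final, with Km-level 10 uM D-luciferin and 10 uM ATP in 50 mM Tris acetate pH 7.5, 10 mM Mg acetate, 0.01% Tween-20, 0.05% BSA; 6-point qHTS titration about 60 µM downward; luminescence read.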
ELG1 genotoxic: inducers of genotoxicity in HEK293T ELG1-luciferase cells | HEK293T ELG1-luciferase reporter, luminescence, 16 h | Potency, µM (top dose mostly 46 µM), usual class: activators | 330,000 compounds, 1.3% hits | AID 504466; note: nearly all actives have a fitted effect of over 60% in size
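Screening used a luciferase reporter fused to human ELG1 in HEK293T cells. Luminescence was read on a CCD plate imager after 16 hr exposure and 30 min ONE-Glo incubation.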
Rab9 prom act: activators of Rab9 promoter. 320,000 compounds, 2.8% hits. Potency, µM (highest dose often 9.22 µM), usual class: activators. Huh7 Rab9 promoter-luciferase reporter, luminescence, 24 h. AID 485297; note: nearly all actives have a fitted effect of over 60% in size
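Measured in stably transfected Huh7 cells bearing a Rab9 promoter–luciferase construct: 24 h compound treatment at 37 °C, followed by luminescence detection.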
A number is an active result; – = inactive; ? = inconclusive; · = not tested or not shown. Only some compounds are listed: those with a hit (about 9.3% of all), similar ones and a draw of the others. Calls come from the whole dose curve; as a rule, active = well fitted curve in the direction sought with a large enough effect; inconclusive = small, poorly fitted or top-dose-only effect, or another doubt; inactive = no such curve, though single readings can be large; an effect the other way counts as inactive or inconclusive.

SMILES	ELG1 DNA repair	NPC1 prom act	SMN2 splice enh	FLuc counter	ELG1 genotoxic	Rab9 prom act
C=CCn1c(C)cc(C(=O)CSc2nnc(Cc3ccccc3)o2)c1C	–	–	–	15µM	–	–
CC(C)[C@H](NC(N)=O)C(=O)Nc1cccc(S(=O)(=O)NC2=NCCCCC2)c1	–	–	·	–	–	–
Cc1ccc(-c2[nH]ncc2/C=N/n2c(C)nc3ccccc3c2=O)cc1	9.2µM	–	·	–	–	–
CCOC(=O)C(=O)Nc1cccc(C(=O)OCC)c1	–	–	–	–	–	–
O=C(CSc1ncccn1)c1ccccc1Br	?	–	13µM	?	–	–
COc1ccc(Cl)cc1NC(=O)c1ccc2c(c1)CCN2S(C)(=O)=O	·	·	–	–	·	·
O=c1oc(Nc2ccccc2Cl)nc2ccccc12	?	3.5µM	?	15µM	21µM	?
COc1ccccc1NC(=O)c1ccc2c(O)c(S(=O)(=O)c3ccccc3)c(=O)[nH]c2c1	–	–	·	–	–	–
Cc1ccc(S(=O)(=O)N(C)/N=C/c2ccc(N(C)C)cc2)cc1	?	–	·	–	–	–
CN(Cc1nc(C(c2ccccc2)c2ccccc2)no1)CC1COCCO1 (configuration not stated)	?	?	·	15µM	?	?
O=C(Nc1ccc(Oc2cccc3ccccc23)cc1)c1ccco1	–	–	–	23.9µM	?	–
CCCCC(=O)Nc1ccc(C(=O)Nc2nc(CC(=O)OCC)cs2)cc1	–	–	–	19µM	–	–
CCCCc1nc2cc(C(=O)N3CCC(OCCOC)CC3)ccc2o1	–	–	·	?	?	–
CCOc1ncccc1C(=O)Nc1cc(C(F)(F)F)ccc1N1CCOCC1	–	–	·	–	–	–
O=C(/C=C/c1ccc(Cl)c([N+](=O)[O-])c1)Nc1cccc(NC(=O)c2ccco2)c1	?	–	–	?	–	–
O=C(COC(=O)c1cc(-c2ccccc2)nc2ccccc12)NC1CC1	–	·	·	·	–	·
Cc1cccc(NC(=O)c2cc(S(=O)(=O)N3CCc4ccccc43)ccc2F)c1C	·	·	·	–	·	·
Cc1ccc(-c2cc(C(F)(F)F)n3ncc(C(=O)O)c3n2)cc1	–	–	–	–	–	–
CCOc1ccc(S(=O)(=O)NCCc2sc(-c3ccc(C)cc3)nc2C)cc1	·	·	·	–	·	·
Cc1[nH]n(-c2ccc([N+](=O)[O-])cc2)c(=O)c1C=NCCc1c(C)[nH]c2ccccc12	25.9µM	–	–	–	–	–
O=C(OCC(=O)N1CCOCC1)c1ccccc1OCc1ccccc1	?	–	·	24µM	–	–
CCC(C)(C)c1ccc(OCCCC[n+]2cccc(C)c2)c(C(C)(C)CC)c1	7.3µM	–	–	–	–	–
Cc1cccc(NC(=O)c2nc[nH]c2C(=O)NCCN(CCNC(=O)c2[nH]cnc2C(=O)Nc2cccc(C)c2)CCNC(=O)c2[nH]cnc2C(=O)Nc2cccc(C)c2)c1	–	·	·	·	–	·
CCCCCc1ccc(-c2cn(CC3CCCCC3)nn2)cc1	–	?	·	–	–	2µM
COc1ccc(/C(N)=N/OC(=O)c2cccc([N+](=O)[O-])c2C)cc1	?	–	–	17µM	?	–
SMILES	ELG1 DNA repair	NPC1 prom act	SMN2 splice enh	FLuc counter	ELG1 genotoxic	Rab9 prom act
CN(C(=O)/C=C/c1cnc2ccccc2c1)C1CCCCC1	?	1.6µM	3.2µM	4.3µM	–	1.1µM
Brc1ccc(C=Nc2ccc(Nc3ccccc3)cc2)s1	?	–	–	24µM	–	–
Cc1cccc(NC(=O)c2ccc(Cl)nc2)n1	?	–	·	–	–	–
CCn1ccnc1[C@@H]1C[C@H]2CN(Cc3ccccc3OC)C(=O)[C@]23CCCN13	–	–	·	–	–	–
CN1CCC(NC(=O)NC2CCCCC2)CC1	–	–	·	–	–	–
CCOC(=O)c1nn(-c2c(C)n(C)n(-c3ccccc3)c2=O)cc1O	–	–	–	–	–	–
Cc1cc2ncc(-c3ccc(Cl)cc3)cn2n1	?	3.55µM	11.2µM	2.69µM	?	1.41µM
CCOc1ccc(S(=O)(=O)NCCC(=O)N2CC(C)CC(C)C2)cc1 (configuration not stated)	–	–	·	–	–	–
CCN(CC)c1ccc(NC(=O)c2ccccc2F)cc1	?	?	11.2µM	6.01µM	?	0.562µM
CCCCc1ccc(NC(=O)COCC)cc1	?	–	–	19µM	21µM	–
O=C(Nc1cc(-c2nc3ccccc3o2)ccc1Cl)c1ccc(N2CCCCC2)c([N+](=O)[O-])c1	·	·	–	?	·	·
COc1ccc(NC(=O)CCSc2ccc(F)cc2)cc1	?	?	·	15µM	?	3.5µM
Cc1ccc(C)c(NC(=O)c2ccccc2O)c1	?	–	–	16.9µM	–	?
CN1CCc2nc(NC(=O)c3cccc(OC(F)F)c3)sc2C1	?	–	–	11µM	?	–
Cc1cc(/C=C2\C(=N)N3N=C(S(C)(=O)=O)SC3=NC2=O)c(C)n1Cc1ccccc1	–	–	–	17µM	–	–
CC(C)Oc1ccc(S(=O)(=O)N2CCOCC2)cc1NC(=O)C(C)Oc1ccc(F)cc1 (configuration not stated)	?	–	·	–	–	–
CN1C(=O)[C@@H]2C[C@@]3([C@@]45C[C@H]6C(=O)N(C)[C@@H](Cc7ccccc7)C(=O)N6[C@@H]4Nc4ccccc45)c4ccccc4N[C@H]3N2C(=O)[C@@H]1Cc1ccccc1	?	–	·	–	–	–
CCOC(=O)C(Sc1cc(-c2ccccc2)nc2ncnn12)C(C)=O (configuration not stated)	–	–	·	–	–	–
COc1cccc(NC(=O)c2cc(-c3ccccn3)nc3ccccc23)c1	?	–	·	–	–	–
FC(F)Oc1ccc(N=C2SCC3CCCCN23)cc1 (configuration not stated)	?	2µM	·	12µM	?	3.55µM
N#C/C(C(=O)Nc1ccc(Cl)cc1)=C(/S)Nc1ccccc1	–	–	·	15µM	–	–
O=C(O)CNC(=O)c1ccc(Oc2c(F)c(F)c(Oc3ccc(C(=O)NCC(=O)O)cc3)c(F)c2F)cc1	–	–	·	–	–	–
O=C1N[C@@H](Cc2c[nH]c3ccccc23)COC(=O)[C@@H](Cc2ccc(F)cc2)C/C=C\C[C@H]1CC(=O)N(CCO)Cc1ccccc1	18.3µM	·	·	·	–	·
CC(C)c1ccc(/C=c2\sc3nc(-c4ccncc4)nn3c2=O)cc1	?	–	–	2.4µM	–	–
COc1ccc(C(=O)Nc2ccc3ncccc3c2)cc1	?	0.28µM	·	0.43µM	0.65µM	0.28µM
SMILES	ELG1 DNA repair	NPC1 prom act	SMN2 splice enh	FLuc counter	ELG1 genotoxic	Rab9 prom act
COc1ccc2nc(NC(=O)c3cc(=O)c4cc(C)c(C)cc4o3)sc2c1	·	·	–	–	·	·
COc1ccc(S(=O)(=O)Nc2cccc(S(=O)(=O)N3CCCCC3)c2)cc1	–	·	·	·	–	·
O=c1c2ccccc2nc(/C=C/c2ccc(Cl)cc2)n1CCO	–	–	·	–	–	–
O=C(NN1C(=O)/C(=C/C=C/c2ccccc2)SC1=S)c1ccncc1	–	–	–	13.5µM	–	–
Cn1c(N)c(S(=O)(=O)N2CCN(c3cccc(Cl)c3)CC2)c(=O)n(C)c1=O	–	–	·	–	–	–
O=C(Nc1cccc(NC(=O)c2cccs2)c1)c1ccc(Br)o1	–	–	·	24µM	–	–
